In PubChem BioAssay (NCATS):
“And” between values parts separate entries of the source, which are not always exact repeats. Equal values may be shown once. Results filed as inconclusive are left out. Some structures have more than one record in an assay (separate samples or runs), and their calls can disagree. The source made the active and inactive calls. Unless noted, calls follow the shape of the dose curve; as a rule, active = well fitted curve in the direction sought with a large enough effect; inconclusive = small, poorly fitted or top-dose-only effect, or another doubt; inactive = no such curve, though single readings can be large; an effect the other way counts as inactive or inconclusive.

What was measured:
[1] = molecular target: Cytochrome P450 1A2 (Homo sapiens) (UniProt P05177); experiment: p450-cyp1a2 (AID 410; calls by dose curve; also: potency is read from the fitted curve at half-maximal effect)
Summary of the method: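 20nM CYP1A2 with 100uM Luciferin-ME (at Km) in 100mM KPO4; compound preincubated 10 min, NADPH regeneration added, 60 min at room temperature. Luciferin quantified by luminescence after detection reagent; normalized to 57 uM furafylline.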

[2] = molecular target: Glucocorticoid receptor (Homo sapiens) (UniProt P04150); experiment: GR-GFP Redistribution (AID 450;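 active = compounds whose dose series gives a full or clear partial fitted curve of increased nuclear translocation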; also: potency is read from the fitted curve at half-maximal effect); conditions: U2OS GR-GFP nuclear translocation, laser cytometry, 2 h
[3] = molecular target: Glucocorticoid receptor (Homo sapiens) (UniProt P04150); experiment: GR-EFC Redistribution (AID 451; calls by dose curve; also: potency is read from the fitted curve at half-maximal effect); conditions: CHO-K1 GR-EFC translocation, beta-gal luminescence, 2 h
Summary of the method: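 CHO-K1 cells expressing nuclear EA and GR-ED fragments of b-gal; compounds titrated up to 46 uM final, 2 h at 37 C. GR nuclear translocation read as complemented b-gal luminescence after 1 h RT detection.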

[4] = molecular target: Mitogen-activated protein kinase 10 (Mus musculus) (UniProt Q61831); experiment: JNK3 AlphaScreen Assay (AID 530; active = well fitted curve in either direction with a large enough effect, not every such curve was filed as active;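 also: kinase came from lysate of stimulated human HepG2 cells; signal reports phosphorylation of biotinylated GST-cJun 1-79 at Ser73 with 10 µM ATP; series mostly up to about 57 µM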)
Summary of the method: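 Pre-activated (IL-1β/TNFα) JNK3 in HepG2 lysates phosphorylates biotin-GST-cJun(1-79), 10 uM ATP; anti-phospho-cJun(Ser73) AlphaScreen read at room temperature, pH 7.6 Tris buffer. Compounds pre-incubated 15 min as titrations.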

[5] = molecular target: Cytochrome P450 3A4 (Homo sapiens) (UniProt P08684); experiment: qHTS Assay for Activators of Cytochrome P450 3A4 (AID 885); also: nearly all actives have a fitted effect of over 65% in size
Summary of the method: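 Signal was normalized against complete inhibition by 57 uM ketoconazole. The reaction used 20nM CYP3A4 with 25uM Luciferin-PPXE, 10-min compound preincubation and a 60-min NADPH-supported step at RT.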

[6] = molecular target: Cytochrome P450 2D6 (Homo sapiens) (UniProt P10635); experiment: qHTS Assay for Inhibitors and Substrates of Cytochrome P450 2D6 (AID 891); also: potency is read from the fitted curve at half-maximal effect; nearly all actives have a fitted effect of over 60% in size
Summary of the method: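 Human CYP2D6 (5 nM) with 30 uM Luciferin-ME EGE (at Km) in 100 mM KPO4, compound preincubated 10 min, then NADPH regeneration system for 60 min at room temperature. Luciferin read by luminescence; normalized to 1.43 uM quinidine.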

[7] = molecular target: Cytochrome P450 2C19 (Homo sapiens) (UniProt P33261); experiment: qHTS Assay for Inhibitors and Substrates of Cytochrome P450 2C19 (AID 899); also: potency is read from the fitted curve at half-maximal effect; nearly all actives have a fitted effect of over 60% in size
Summary of the method: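 Signal comes from luciferase acting on luciferin released by CYP2C19-mediated hydroxylation of Luciferin-H EGE, 10uM (KM). Assay mix: 5nM enzyme, 50mM KPO4; 60 min at 37C with NADPH regeneration. Data normalized against 57uM ketoconazole.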

[8] = molecular target: Ubiquitin carboxyl-terminal hydrolase 1 (Homo sapiens) (UniProt O94782); experiment: Inhibitors of USP1/UAF1: Pilot qHTS (AID 504865);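 also: rhodamine fluorescence freed from ubiquitin-rhodamine substrate followed over time; top concentration of the series differs between compounds; nearly all actives have a fitted effect of over 35% in size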
Summary of the method: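 Kinetic fluorescence assay: 1nM USP1/UAF1, 15 min compound preincubation, then 150nM Ub-Rho; 480/540 nm.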

[9] = molecular target: DNA dC->dU-editing enzyme APOBEC-3G (Homo sapiens) (UniProt Q9HC16); experiment: qHTS for inhibitors of Vif-A3G interactions: Validation (AID 588379)
Summary of the method: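 HeLa cells stably expressing Vif and A3G-eYFP, 700 cells/well, incubated overnight at 37 deg C, then exposed to compound overnight at 37 deg C. Inhibition of Vif-mediated degradation read as increased yellow fluorescence (Ex 488/Em 500-530) by laser-scanning cytometry.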

[10] = system: Zika virus NS2B-NS3 protease; experiment: Primary screen GU AMC qHTS for Zika virus inhibitors (AID 1347154); also: nearly all actives have a fitted effect of over 70% in size
Summary of the method: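 Unlinked Zika NS2B hydrophilic domain–NS3 protease complex at 25 nM in 10 mM Tris-HCl pH 8.0, 0.01% Tween 20, with an AMC peptide substrate. Fluorescence change (340/450 nm) over 15 min at room temperature, normalized to controls, fitted to 4-parameter Hill.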

[11] = Counterscreen qHTS for small molecule stabilizers of the endoplasmic reticulum resident proteome: GLuc-NoTag assay (AID 1508627); also: potency is read from the fitted curve at half-maximal effect
Summary of the method: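 SH-SY5Y cells stably expressing constitutively secreted GLuc without SERCaMP tag, exposed to compound for 19 hr, then to 100 nM thapsigargin for 4 hr at 37C. Medium luciferase was read by coelenterazine luminescence without lysis.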

[12] = Confirmatory qHTS for small molecule stabilizers of the endoplasmic reticulum resident proteome: Secreted ER Calcium Modulated Protein (SERCaMP) assay (AID 1508628); also: series mostly up to about 76 µM; nearly all actives have a fitted effect of over 40% in size
Summary of the method: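 SH-SY5Y cells stably expressing GLuc-SERCaMP, treated 16 h with compound (primary 1.53, 7.67, 38.3 uM; confirmation 11 concentrations, up to 76.6 uM), then 100 nM thapsigargin for 4 h. Secreted Gaussia luciferase in medium read by coelenterazine luminescence.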

[13] = Cell Viability qHTS for small molecule stabilizers of the endoplasmic reticulum resident proteome (AID 1508629); conditions: cell viability counter-screen, 100 nM thapsigargin for final 4 h;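 also: potency is read from the fitted curve at half-maximal effect; compound exposure about 46 h in total before the viability read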
[14] = Primary qHTS for small molecule stabilizers of the endoplasmic reticulum resident proteome: Secreted ER Calcium Modulated Protein (SERCaMP) assay (AID 1508630); also: potency is read from the fitted curve at half-maximal effect
Summary of the method: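 GLuc-SERCaMP-expressing SH-SY5Y cells, pretreated 16 h with compound, are challenged with thapsigargin to empty ER calcium stores; after 4 h, coelenterazine is added directly to the medium and luminescence is imaged.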

Measured: Potency

Sequence of Glucocorticoid receptor (Homo sapiens) (P04150 whole entry, looked up, the tested form may be a part): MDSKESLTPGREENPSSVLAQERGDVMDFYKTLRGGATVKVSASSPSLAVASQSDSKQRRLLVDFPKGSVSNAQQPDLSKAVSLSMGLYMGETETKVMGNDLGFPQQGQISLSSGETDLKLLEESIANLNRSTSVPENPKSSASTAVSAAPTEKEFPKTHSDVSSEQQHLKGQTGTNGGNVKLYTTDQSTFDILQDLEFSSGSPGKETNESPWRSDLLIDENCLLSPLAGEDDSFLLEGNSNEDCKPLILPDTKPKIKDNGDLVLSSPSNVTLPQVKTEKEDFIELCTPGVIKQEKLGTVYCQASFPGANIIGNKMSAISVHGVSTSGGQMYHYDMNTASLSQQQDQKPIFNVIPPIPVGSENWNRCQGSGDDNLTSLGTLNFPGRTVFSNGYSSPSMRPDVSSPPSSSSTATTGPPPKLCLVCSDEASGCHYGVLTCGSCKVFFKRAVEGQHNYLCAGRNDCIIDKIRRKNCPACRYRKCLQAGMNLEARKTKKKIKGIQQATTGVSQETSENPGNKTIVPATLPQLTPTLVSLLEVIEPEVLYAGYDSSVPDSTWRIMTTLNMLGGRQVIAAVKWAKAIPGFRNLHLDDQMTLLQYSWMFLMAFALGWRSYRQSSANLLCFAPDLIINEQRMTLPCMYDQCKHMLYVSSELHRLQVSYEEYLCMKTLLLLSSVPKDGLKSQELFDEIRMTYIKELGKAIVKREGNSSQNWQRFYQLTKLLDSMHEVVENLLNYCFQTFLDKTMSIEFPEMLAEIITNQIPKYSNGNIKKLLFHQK
Sequence of DNA dC->dU-editing enzyme APOBEC-3G (Homo sapiens) (Q9HC16 whole entry, looked up): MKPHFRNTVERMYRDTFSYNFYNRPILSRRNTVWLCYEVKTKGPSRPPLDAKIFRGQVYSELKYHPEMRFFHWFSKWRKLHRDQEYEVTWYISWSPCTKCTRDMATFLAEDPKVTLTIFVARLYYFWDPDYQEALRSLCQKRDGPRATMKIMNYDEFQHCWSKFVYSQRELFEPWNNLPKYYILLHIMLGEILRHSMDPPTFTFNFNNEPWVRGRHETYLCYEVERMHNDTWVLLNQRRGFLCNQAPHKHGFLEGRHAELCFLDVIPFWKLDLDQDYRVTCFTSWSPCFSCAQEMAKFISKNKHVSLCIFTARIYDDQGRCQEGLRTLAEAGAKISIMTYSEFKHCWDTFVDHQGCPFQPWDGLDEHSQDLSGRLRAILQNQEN
Sequence of Ubiquitin carboxyl-terminal hydrolase 1 (Homo sapiens) (O94782 whole entry, looked up): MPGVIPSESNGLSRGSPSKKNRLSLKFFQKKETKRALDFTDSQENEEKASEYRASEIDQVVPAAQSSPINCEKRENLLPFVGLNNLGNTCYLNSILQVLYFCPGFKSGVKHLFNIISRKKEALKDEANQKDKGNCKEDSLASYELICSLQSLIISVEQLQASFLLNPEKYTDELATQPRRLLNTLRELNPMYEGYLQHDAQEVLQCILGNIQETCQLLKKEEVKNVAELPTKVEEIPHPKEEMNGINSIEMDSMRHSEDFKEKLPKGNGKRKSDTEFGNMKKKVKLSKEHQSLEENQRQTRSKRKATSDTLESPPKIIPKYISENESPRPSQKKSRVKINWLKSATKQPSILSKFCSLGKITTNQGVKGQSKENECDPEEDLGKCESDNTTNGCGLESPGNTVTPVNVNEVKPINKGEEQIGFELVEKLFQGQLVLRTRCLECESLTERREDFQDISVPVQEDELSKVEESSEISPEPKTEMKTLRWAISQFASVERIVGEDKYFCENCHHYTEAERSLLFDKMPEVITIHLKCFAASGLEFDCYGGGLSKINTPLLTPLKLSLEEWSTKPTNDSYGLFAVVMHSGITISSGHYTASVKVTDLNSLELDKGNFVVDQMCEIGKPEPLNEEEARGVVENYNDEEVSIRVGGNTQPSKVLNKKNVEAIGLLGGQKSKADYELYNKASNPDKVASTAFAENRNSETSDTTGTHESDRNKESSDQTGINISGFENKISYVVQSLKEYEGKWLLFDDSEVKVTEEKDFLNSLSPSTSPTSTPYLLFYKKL
Sequence of Cytochrome P450 2D6 (Homo sapiens) (P10635 whole entry, looked up): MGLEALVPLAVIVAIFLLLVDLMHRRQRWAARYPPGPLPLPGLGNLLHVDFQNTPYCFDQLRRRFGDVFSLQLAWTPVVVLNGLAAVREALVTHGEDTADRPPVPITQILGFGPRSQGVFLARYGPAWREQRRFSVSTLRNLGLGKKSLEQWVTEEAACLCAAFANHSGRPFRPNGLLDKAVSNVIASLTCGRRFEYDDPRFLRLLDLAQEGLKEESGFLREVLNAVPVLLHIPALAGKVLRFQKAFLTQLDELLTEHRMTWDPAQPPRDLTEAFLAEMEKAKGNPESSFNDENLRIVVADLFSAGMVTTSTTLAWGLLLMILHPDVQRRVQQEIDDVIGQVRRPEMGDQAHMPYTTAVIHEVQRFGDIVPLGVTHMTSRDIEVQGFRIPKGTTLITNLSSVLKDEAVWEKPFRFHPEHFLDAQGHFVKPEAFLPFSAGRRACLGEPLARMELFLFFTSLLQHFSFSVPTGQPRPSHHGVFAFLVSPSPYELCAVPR
Sequence of Cytochrome P450 3A4 (Homo sapiens) (P08684 whole entry, looked up): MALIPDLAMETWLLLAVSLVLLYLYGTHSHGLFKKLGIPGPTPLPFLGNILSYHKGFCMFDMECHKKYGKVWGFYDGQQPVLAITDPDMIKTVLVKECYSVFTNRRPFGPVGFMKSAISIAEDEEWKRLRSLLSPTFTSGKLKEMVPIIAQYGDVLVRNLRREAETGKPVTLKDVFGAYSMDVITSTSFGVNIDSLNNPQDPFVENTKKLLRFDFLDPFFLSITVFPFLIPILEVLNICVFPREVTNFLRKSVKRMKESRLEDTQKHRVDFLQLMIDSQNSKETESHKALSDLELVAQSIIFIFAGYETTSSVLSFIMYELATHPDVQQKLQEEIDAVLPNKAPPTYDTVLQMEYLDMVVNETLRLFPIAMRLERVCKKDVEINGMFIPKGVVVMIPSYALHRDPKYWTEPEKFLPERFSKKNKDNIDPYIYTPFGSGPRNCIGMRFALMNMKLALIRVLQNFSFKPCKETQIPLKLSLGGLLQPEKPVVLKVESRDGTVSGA
Sequence of Cytochrome P450 1A2 (Homo sapiens) (P05177 whole entry, looked up): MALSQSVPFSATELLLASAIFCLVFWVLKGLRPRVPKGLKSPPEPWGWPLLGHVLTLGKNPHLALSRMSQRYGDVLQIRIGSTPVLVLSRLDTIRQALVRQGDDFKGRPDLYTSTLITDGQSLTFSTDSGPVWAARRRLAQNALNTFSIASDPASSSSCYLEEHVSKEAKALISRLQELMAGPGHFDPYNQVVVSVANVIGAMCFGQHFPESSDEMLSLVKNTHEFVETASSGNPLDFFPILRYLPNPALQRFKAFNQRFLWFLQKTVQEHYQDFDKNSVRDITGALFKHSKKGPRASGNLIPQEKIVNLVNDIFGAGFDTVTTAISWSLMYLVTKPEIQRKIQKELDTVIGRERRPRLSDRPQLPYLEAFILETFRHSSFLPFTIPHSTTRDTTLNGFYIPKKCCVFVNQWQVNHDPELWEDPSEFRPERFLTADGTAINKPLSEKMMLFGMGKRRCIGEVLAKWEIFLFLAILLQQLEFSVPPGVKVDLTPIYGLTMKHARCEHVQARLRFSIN
Sequence of Cytochrome P450 2C19 (Homo sapiens) (P33261 whole entry, looked up): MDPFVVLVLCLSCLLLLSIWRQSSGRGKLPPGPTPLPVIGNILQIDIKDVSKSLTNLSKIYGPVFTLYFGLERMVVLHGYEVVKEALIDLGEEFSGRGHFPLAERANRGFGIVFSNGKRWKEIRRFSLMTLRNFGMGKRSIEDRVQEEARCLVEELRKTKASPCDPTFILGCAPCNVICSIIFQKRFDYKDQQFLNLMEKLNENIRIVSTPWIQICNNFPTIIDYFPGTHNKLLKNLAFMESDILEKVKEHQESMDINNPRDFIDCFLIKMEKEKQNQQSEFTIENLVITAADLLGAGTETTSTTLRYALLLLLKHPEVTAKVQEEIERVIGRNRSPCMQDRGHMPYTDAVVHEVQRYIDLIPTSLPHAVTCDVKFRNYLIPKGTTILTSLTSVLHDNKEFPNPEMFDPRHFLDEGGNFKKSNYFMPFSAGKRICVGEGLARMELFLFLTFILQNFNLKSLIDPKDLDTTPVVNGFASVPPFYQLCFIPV

NC(=NC1C2CC3CC(C2)CC1C3)Nc1ccc(I)cc1 (centres undefined)
inactive: [2] > 46 µM | [3] > 46 µM | [4] | [5] | [8] | [9] | [10] | [12]
inactive and 4.47 µM (active): [14]
active: [1] 39.8 µM | [6] 0.0398 µM | [7] 5.01 µM | [11] 31.6 µM | [13] 12.6 µM
